The target of test [1] is PEG-3 (UniProt Q6IN02). Nature of the test: Peg3 promoter luciferase inhibitors, potency, dose response, cell-based, HeLa, CREF/GAPDH counter-screen panel (AID 624167). As to conditions: CREF/GAPDH counter-screens; HeLa PEG-Prom luciferase reporter, overnight, run 1, dose range 1, at 100 µM (top of the series) unless noted.
In test [2] the target is PEG-3 (UniProt Q6IN02). The test is described as above. As to conditions: CREF/GAPDH counter-screens; HeLa PEG-Prom luciferase reporter, overnight, run 2, dose range 1, at 100 µM (top of the series) unless noted.

PEG-3, sequence (Q6IN02 whole entry, looked up): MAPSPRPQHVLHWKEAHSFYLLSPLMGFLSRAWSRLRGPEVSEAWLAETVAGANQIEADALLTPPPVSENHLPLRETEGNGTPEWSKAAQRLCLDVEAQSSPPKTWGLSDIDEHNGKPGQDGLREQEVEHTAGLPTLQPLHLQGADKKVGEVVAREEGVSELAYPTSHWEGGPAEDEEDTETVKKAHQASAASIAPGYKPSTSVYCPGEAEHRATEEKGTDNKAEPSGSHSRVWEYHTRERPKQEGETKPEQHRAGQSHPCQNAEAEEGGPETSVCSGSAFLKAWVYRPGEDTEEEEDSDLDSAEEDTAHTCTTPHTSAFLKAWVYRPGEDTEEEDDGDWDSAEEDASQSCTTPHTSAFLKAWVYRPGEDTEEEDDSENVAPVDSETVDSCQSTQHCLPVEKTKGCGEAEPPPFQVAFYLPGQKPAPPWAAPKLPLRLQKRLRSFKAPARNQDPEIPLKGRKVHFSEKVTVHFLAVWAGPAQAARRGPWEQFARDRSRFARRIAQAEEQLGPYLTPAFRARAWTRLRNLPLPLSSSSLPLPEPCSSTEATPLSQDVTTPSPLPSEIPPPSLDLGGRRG

Regarding `Cc1ccc(S(=O)(=O)N2CCCCC2)cc1C(=O)N(C)CC(=O)Nc1ccc(Cl)c(C(F)(F)F)c1`, the inhibition with PEG-3 [1] amounted to 74.6%; with PEG-3 [2], 60.6%.
Taken in the same sequence, the figures for `COc1ccc(N(Cc2cc3cc(OC)ccc3[nH]c2=O)S(=O)(=O)c2ccc(NC(C)=O)cc2)cc1` were 89.7% and 89.7%.
With `C[C@@H]1[C@H]2[C@@H]3CC[C@@H](C3)[C@H]2CN[C@H]1c1cn(Cc2ccccc2)c2ccccc12`, the inhibition came out at 99.2% with PEG-3 [1] and 102% with PEG-3 [2].
Taken in the same sequence, the figures for `CCCc1ccc(C(=O)O/N=C(\N)c2ccccn2)cc1` were 99.7% and 102%.
For `CCN1C/C(=C/c2ccc(N3CCOCC3)cc2)C(=O)/C(=C/c2ccc(N3CCOCC3)cc2)C1`, the inhibition with PEG-3 [1] was 94.6%; in the test with PEG-3 [2] it was 96.4%.
Taken in the same sequence, the figures for `CCOC(=O)c1sc2nc(CSc3ccccc3)nc(N3CCCN(C)CC3)c2c1C` were 101% and 99%.
Taken in the same sequence, the figures for `CSc1ccc2c(c1)C(N1CCN(C)CC1)Cc1ccccc1S2` (stereo not given) were 102% and 98.9%.
Taken in the same sequence, the figures for `Cc1cccc(CN2C(=O)/C(=C\c3ccc(C(=O)NCCN4CCOCC4)cc3)Sc3ccccc32)c1` were 102% and 99.5%.
Regarding `COc1ccc(C2c3c(ncn(CCCN4CCOCC4)c3=N)Oc3ccc4ccccc4c32)cc1OC` (stereo not given), the inhibition in the test with PEG-3 [1] was found to be 102%; in the test with PEG-3 [2] it was 100%.
Consider `COc1cc(NC(=O)c2cccc(C)c2)ccc1NC(=O)c1cc2ccccc2o1`, for which the inhibition with PEG-3 [1] is 76.6% [run 1, dose range 1, at 50 µM]; in the test with PEG-3 [2], 94.6% [run 2, dose range 1, at 50 µM].
Taken in the same sequence, the figures for `COc1ccc(CN2CCN(C(=O)c3cc(-c4cccnc4)nc4ccc(Cl)cc34)CC2)c(OC)c1OC` were 74.9% and 83%.
For the compound `CCCN(CC(=O)Nc1cc(Cl)cc(Cl)c1)CC(=O)Nc1ccc(F)c(F)c1F`, the inhibition with PEG-3 [1] was found to be 101%; with PEG-3 [2] it was 99%.
Taken in the same sequence, the figures for `Cc1ccc(CC2(OCCN(C)C)CCC(C(C)(C)C)CC2)cc1` (stereo not given) were 99.6% and 97.3%.
The like results for `CN(C)CC1CCC/C(=C/c2ccc(Cl)cc2)C1=O` (stereo not given) were, in that order, 102% and 98.7%.
Taken in the same sequence, the figures for `O=C(Nc1ccccc1N1CCOCC1)c1cc(-c2ccncc2)nc2ccccc12` were 93.7% and 88%.
For `COc1cc(/C=C2\SC(=S)N(CCC(=O)N3CCCCC3)C2=O)cc(OC)c1OC`, the figures for the inhibition with PEG-3 [1] and in the test with PEG-3 [2] were 98.1% and 99%, respectively.
Consider `CCC(C)Sc1ccc(-c2nc3ccccn3c2NCc2ccccc2)cc1OC` (stereo not given), for which the inhibition with PEG-3 [1] was 102%; with PEG-3 [2], 89.4%.
Taken in the same sequence, the figures for `Cc1cccc(NC(=O)CSc2nc3ccccc3c3nc(CCc4c(C)n[nH]c4C)nn23)c1` were 97.9% and 95.8%.
The like results for `COc1ccc(-c2cc(C(F)F)n3ncc(C(=O)n4ccnc4C)c3n2)cc1` were, in that order, 99.6% and 101%.
In the case of `N=c1n(CCN2CCCC2)c2ccccc2n1CC(O)c1ccc(Cl)c(Cl)c1` (stereo not given), the inhibition with PEG-3 [1] was determined as 99.3%; in the test with PEG-3 [2], 101%.
Taken in the same sequence, the figures for `COc1cccc(/C=C2/Sc3ccc(C(=O)NCCCN4CCCC4)cc3NC2=O)c1` were 102% and 99%.
The like results for `O=c1cc2oc3cc(O)c(O)cc3c(-c3ccccc3[N+](=O)[O-])c-2cc1O` were, in that order, 93.5% and 99.6%.
The like results for `N=c1c2c(-c3ccccc3)c(-c3ccccc3)n(Cc3ccccc3)c2ncn1CCO` were, in that order, 96.4% and 97.6%.
In the case of `CCOC(=O)CN(C(=O)CSc1nnc2c(n1)[nH]c1ccc(F)cc12)c1ccccc1`, the inhibition was found to be 99.9% in the test with PEG-3 [1] and 99.2% with PEG-3 [2].
Taken in the same sequence, the figures for `NC(N)=N/N=C/c1ccc(Cl)cc1Cl` were 97.7% and 99.1%.
The like results for `CCCCN(C)C(=O)c1ccc(Nc2nc(C(N)CCc3ccccc3)cs2)nc1` (stereo not given) were, in that order, 98.6% and 94.6%.
Taken in the same sequence, the figures for `CC(C)(C)OC(=O)CC(S(=O)(=O)c1ccccc1)S(=O)(=O)c1ccccc1` were 102% and 101%.
As to `CC(=O)c1ccc(Nc2cc(C)nc3ccc(C)cc23)cc1`, the values for the inhibition with PEG-3 [1] and in the test with PEG-3 [2] were 99.2% and 102%, respectively.
Taken in the same sequence, the figures for `CCc1ccc(NC(=O)CSc2nc3ccccc3c(=O)n2CCCN2CCC(C)CC2)cc1` were 99.2% and 101%.
Regarding `O=C(Cc1csc(Nc2nc(=S)[nH]c3ccccc23)n1)NCc1ccccc1Cl`, the results for the inhibition in the test with PEG-3 [1] and with PEG-3 [2] were -6.11% and -45.6%, respectively.
Taken in the same sequence, the figures for `CS(=O)(=O)c1ccc(C(=O)NCCN2C(=O)S/C(=C\c3cccnc3)C2=O)cc1[N+](=O)[O-]` were 102% and 99.2%.
Turning to `Cc1ccc(NS(=O)(=O)c2cc3c4c(cccc4c2)C(=O)NC3=O)cc1C`, the inhibition with PEG-3 [1] came out at 71.4%; with PEG-3 [2], 66.9%.
The like results for `COC(=O)c1ccc(OCC2c3cc(OC)c(OC)cc3CCN2C(=O)c2ccco2)cc1` (stereo not given) were, in that order, 77.9% and 73.5%.
The like results for `CC(NS(=O)(=O)OCC(Cl)(Cl)Cl)c1ccc(C(C)(C)C)cc1` (stereo not given) were, in that order, 101% and 97.9%.
The like results for `CCOC(=O)c1c(NC(C)=O)sc2c(OCC(O)CN(CC)CC)c(Br)ccc12` (stereo not given) were, in that order, 102% and 98.6%.
As for `CCN(CC)CCOc1ccc(/C(=C(/Cl)c2ccccc2)c2ccccc2)cc1`, the inhibition with PEG-3 [1] and with PEG-3 [2] was 102% each time.
As for `Cc1nc(N2CCN(c3ccccc3O)CC2)c2c(-c3ccccc3)csc2n1`, the inhibition with PEG-3 [1] was determined as 94.8%; with PEG-3 [2] it was 94%.
As to `O=C1CCC2S/C(=C/Nc3ccc(C(F)(F)F)cc3)C(=O)N12` (stereo not given), the inhibition in the test with PEG-3 [1] came to 87.1%; with PEG-3 [2], 85.3%.
The like results for `CCc1ccc(OCCNc2cc(N3CCNC(C)C3)ccc2[N+](=O)[O-])cc1` (stereo not given) were, in that order, 99.6% and 101%.
Taken in the same sequence, the figures for `CCN(c1ccccc1)S(=O)(=O)c1ccc(C(=O)N(CCCN(C)C)c2nc3cc4c(cc3s2)OCO4)cc1` were 97.6% and 99%.
